In PubChem BioAssay (Tox21):
Results filed as inconclusive are left out. Entries that show only a call come without a potency. Active and inactive are the calls of the source. Calls follow the shape of the dose curve; as a rule, active = well fitted cell-killing curve with a large enough effect in the repeat runs; inconclusive = weak or mixed curves, or effect the other way; inactive = flat fitted curve, though single readings scatter.

Assay: qHTS RealTime-Glo MT Cell Viability Assay in HEK293 cells - 0 hour (AID 1224880); also: top concentration of the series differs between compounds; nearly all actives have a fitted effect of over 45% in size
Details: RealTime-Glo luminescence; series mostly up to 76.8 µM
Description: U.S. Tox21 Program National Center for Advancing Translational Sciences [NCATS] NIH Chemical Genomics Center [NCGC] U.S. Environmental Protection Agency [EPA] National Institutes of Environmental Health Sciences [NIEHS] National Toxicology Program [NTP] U.S. Food and Drug Administration [FDA] Tox21 Assay Overview: Measure of cell viability is critical in the cell-base assay. Analysis of cell viability is necessary for the characterization of cell responses to cytotoxic drugs and environmental stress. A RealTime-Glo MT Cell Viability Assay to monitor cell viability in real time of continues cell culture during 40 hours of compound treatment was used to screen Tox21 10K library compounds in Hek293 cells. The RealTime-Glo MT Cell Viability Assay is a nonlytic, homogeneous, bioluminescent method to measure cell viability in real time using a simple, plate-based method. The assay involves adding NanoLuc luciferase and a cell-permeant prosubstrate to cells in culture. Viable cells reduce the proprietary prosubstrate to generate a substrate for NanoLuc luciferase. This substrate diffuses from cells into the surrounding culture medium, where it is rapidly used by the NanoLuc Enzyme to produce a luminescent signal. The signal correlates with the number of viable cells, making the assay well suited for cytotoxicity studies.
Tox21 Assay Protocol Summary: The mixture of Hek293 cell suspension and reagents were dispensed at 600cells/6 ul/well in 1536-well tissue culture treated black solid bottom plates using a Multidrop dispenser. After the assay plates were incubated at a 37 C/5% CO2 incubator for 5 hours, 23 nL of compounds dissolved in DMSO, positive and negative controls was transferred to the assay plate by a pintool work station. The plates were incubated at 37 C for 40 hours. The luminescence intensity were measured at 0h, 8h, 16h, 24h, 32h and 40h time points using ViewLux plate reader during compound treatment.

| SMILES | Potency | activity change, negative = cytotoxicity |
| --- | --- | --- |
| CN(C)[C@@H](CCOc1cccc2ccccc12)c1ccccc1 | inactive | – |
| CCCC(=O)OC(C)(C)Cc1ccccc1 | inactive | – |
| OC1CCC(C2CCCCC2)CC1 (stereo not given) | inactive | – |
| COCCOc1cc2cc(C(=O)NC3CCN(C(C)C)CC3)n(CC(=O)Nc3ccc(Cl)cn3)c2cn1 | inactive | – |
| FC(F)(F)c1cccc(Cl)c1 | inactive | – |
| c1ccc(C(O[C@@H]2CCCN(CCc3ccc4c(c3)OCO4)C2)c2ccccc2)cc1 | inactive | – |
| O=c1oc2cc(O)ccc2c2oc3cc(O)ccc3c12 | inactive | – |
| C#C[C@]1(OC(C)=O)CC[C@H]2[C@@H]3CCC4=C/C(=N/O)CC[C@@H]4[C@H]3CC[C@@]21CC | inactive | – |
| Cc1c(C)c2c(c(C)c1OC(=O)c1cccnc1)CC[C@@](C)(CCC[C@H](C)CCC[C@H](C)CCCC(C)C)O2 | inactive | – |
| C=CC(=O)OCCOC(=O)C=C | inactive | – |
| CC1(C)[C@@H](O)CC[C@]2(C)[C@H]3C(=O)C=C4[C@@H]5C[C@@](C)(C(=O)O)CC[C@]5(C)CC[C@@]4(C)[C@]3(C)CC[C@@H]12 | inactive | – |
| O=C(O)CN(CCN(CC(=O)O)CC(=O)O)CC(=O)O | – | 0.0989% [at 2.72 µM] (inactive) |
| COC(C)=O | inactive | – |
| Nc1ccc(Oc2ccc(Cl)cc2)cc1 | inactive | – |
| OC[C@@H](O)[C@@H](O)CO | inactive | – |
| O=[N+]([O-])c1ccc(O)cc1C(F)(F)F | inactive | – |
| CCC(C)(CCC(C)C)C(=O)[O][Sn]([CH3])([CH3])[O]C(=O)C(C)(CC)CCC(C)C (stereo not given) | inactive | – |
| OC/C=C/CO | inactive | – |
| Clc1nnc(Cl)c2ccccc12 | inactive | – |
| CCCC[P+](C)(CCCC)CCCC | inactive | – |

| SMILES | Potency | activity change, negative = cytotoxicity |
| --- | --- | --- |
| CCCCOC(=O)CO | inactive | – |
| CCN(CC)c1ccc2c(-c3ccc(S(=O)(=O)O)cc3S(=O)(=O)[O-])c3ccc(=[N+](CC)CC)cc-3oc2c1 | inactive | – |
| CN(C)c1ccc(C(=C2C=CC(=[N+](C)C)C=C2)c2ccc(N(C)C)cc2)cc1 | inactive | – |
| C=CCCC(=O)/C=C/C1C(C)=CCCC1(C)C (stereo not given) | inactive | – |
| O=c1c(O)c(-c2ccc(O)cc2O)oc2cc(O)cc(O)c12 | inactive | – |
| CCOc1ccc2ccccc2c1C(=O)N[C@@H]1C(=O)N2[C@@H]1SC(C)(C)[C@@H]2C(=O)O | inactive | – |
| CCN1C(=O)c2ccccc2C1Nc1ccc(OCCN2CCCCC2)cc1 (stereo not given) | inactive | – |
| [Cu+] | inactive | – |
| CN1CCCCC1CCN1c2ccccc2Sc2ccc(S(C)=O)cc21 (stereo not given) | inactive | – |
| CC(C)(C)C1CCC(=O)CC1 | inactive | – |
| CCC(CC)C(C)CCOC(C)=O (stereo not given) | inactive | – |
| O=C1CCCCCCCCCCCCCCCO1 | inactive | – |
| CC[N+](CC)(CC)CCOc1ccc(/C=C/c2ccccc2)cc1 | inactive | – |
| Oc1cc(Cl)cc(Cl)c1Cl | inactive | – |
| O=C(O)[C@H](O)[C@@H](O)[C@H](O[C@@H]1O[C@H](CO)[C@H](O)[C@H](O)[C@H]1O)[C@H](O)CO | inactive | – |
| O=C1CCc2cc(OCCCCc3nnnn3C3CCCCC3)ccc2N1 | inactive | – |
| Cc1c(F)c(N2CCNC(C)C2)cc2c1c(=O)c(C(=O)O)cn2C1CC1 (stereo not given) | inactive | – |
| CC(CO)Oc1ccccc1 (stereo not given) | inactive | – |
| O=[N+]([O-])c1ccc(F)c(Cl)c1 | inactive | – |
| O=[N+]([O-])c1cccc(C(F)(F)F)c1 | inactive | – |
